# Compound activity: PubChem, National Center for Advancing Translational Sciences (NCATS)
# Hits are enriched below; roughly 21% of the tested compounds scored in any of these assays.
# Pf growth 96h: inhibits malaria parasite growth, 96 h; AID 504834; 6.9% of 320,000 active; Potency, µM (top dose mostly 28.7 µM), inactives show at the top dose activity change, negative = inhibition, hits mostly inhibitors; P. falciparum luciferase reporter growth, 96 h; note: potency is the fitted concentration of half-maximal effect; % is set by controls: 0 for no effect and ±100 for the full control effect
#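 P. falciparum expressing integrated firefly luciferase grown in erythrocytes (2% hematocrit, 0.05% parasitemia final) with compounds for 96 hours at 37 C, 5% CO2. Growth inhibition read as loss of luminescence after adding luciferase detection reagent.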
# NS1 inh: influenza NS1 inhibition | Potency, µM (doses to about 46.1 µM), inactives show at the top dose activity, positive = more growth | 0.4% of 270,000 active | AID 2326; calls by dose curve; note: potency is the fitted concentration of half-maximal effect; actives are rising curves; nearly all actives have a fitted effect of over 50% in size
#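 Growth recovery, yeast-based: influenza A NS1 expressed in S. cerevisiae causes slow growth, and suppressors are detected by OD600. The parent strain without NS1 is used as positive control.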
# Pf growth 48h: inhibits P. falciparum growth in the first generation, 48 h; 5.9% of 310,000 active; Potency, µM (highest dose often 28.7 µM), for inactives: at the top dose activity change, negative = inhibition, hits mostly inhibitors; P. falciparum luciferase growth in erythrocytes, 48 h; note: potency is the fitted concentration of half-maximal effect; % is set by controls: 0 for no effect and ±100 for the full control effect
#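 Luciferase-expressing P. falciparum in infected erythrocytes (2% hematocrit, 0.1% parasitemia final) in RPMI 1640/0.5% Albumax were exposed to compound for 48 hours at 37 C, 5% CO2; growth read as luminescence.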
# Cycloheximide cs: affects cycloheximide protein synthesis inhibition readout, counter-screen; cell reporter, cycloheximide protein synthesis inhibition counterscreen; max response, %; 12% of 300,000 active; AID 2314; in the data active = max response mostly above about 13%, no sharp cut-off; inactive = mostly below about 14%; note: read at 38.3 µM for the half of the compounds with a filed dose; 0% is about no effect
# Sm TGR inh: blocks Schistosoma mansoni thioredoxin glutathione reductase; Q962Y6; purified TGR, DTNB reduction, TNB absorbance 405 nm; Potency, µM (doses to about 114 µM), for inactives: at the top dose activity change, negative = inhibition, hits mostly inhibitors; 3% of 360,000 active; note: potency is the fitted concentration of half-maximal effect; % is set by controls: 0 for no effect and ±100 for the full control effect; nearly all actives have a fitted effect of over 60% in size
#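 TGR 20 nM + NADPH 100 uM (dispensed conc.), cpd preinc 15 min RT; start with NADPH (500 uM addition) then DTNB (15 mM addition). Kinetic TNB absorbance, 405 nm filter. Four-parameter Hill fit across titration.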
# Shiga toxin inh: inhibitors of Shiga toxin in Vero cells. Vero cells, Shiga toxin protein synthesis inhibition reporter. AID 2315. inhibition, % at 38.7 µM. 9.2% of 290,000 active; in the data active = inhibition mostly above about 28%, no sharp cut-off; inactive = mostly below about 43%; note: 0% is about no effect
# * hit, by the source's call; i = inactive; ? = inconclusive; . = not tested or not shown; [ ] = remark or other dose. Unless noted, calls come from the whole dose curve; as a rule, active = well fitted curve in the direction sought with a large enough effect; inconclusive = small, poorly fitted or top-dose-only effect, or another doubt; inactive = no such curve, though single readings can be large; an effect the other way counts as inactive or inconclusive.
SMILES,Pf growth 96h,NS1 inh,Pf growth 48h,Cycloheximide cs,Sm TGR inh,Shiga toxin inh
Fc1cccc(Cl)c1C1Nc2cccc3cccc(c23)N1,-2%,-48%,?,24*,?,34
CCOC(=O)C1=C(C)NC2=C(C(=O)c3ccccc32)C1c1cccnc1 (centres undefined),3%,-4%,-11%,-7,0%,-28
O=C1/C(=C/c2ccco2)N=C(N2CCCCC2)N1c1ccccc1,27%,21%,2%,-1,45µM*,-6
C/C(=N\NS(=O)(=O)c1ccc(Cl)c([N+](=O)[O-])c1)c1ccc(C)o1,.,3%,-26%,-5,6.3µM*,-3
Cc1ccc(C2(c3ccc(C)cc3)CC2C(=O)NC(C)C)cc1 (centres undefined),?,-3%,-23%,-2,-11%,-3
Cn1c(SCC#N)nnc1-c1ccc2c(c1)OCO2,-10%,4%,18%,-2,0%,-3
Cc1c(-c2nsc(NC(=O)c3ccccc3)n2)nnn1-c1ccc(C(F)(F)F)c(Cl)c1,.,.,.,.,-6%,.
Cc1onc(-c2c(F)cccc2Cl)c1C(=O)NC1C(=O)N2C1SC(C)(C)C2C(=O)O (centres undefined),-23%,.,-14%,.,.,.
CCOC(=O)C1CCCN(CCC(=O)Nc2ccc(C)cc2)C1 (centres undefined),-2%,6%,-8%,-3,-1%,-5
CCCCOC(=O)c1ccc(NC(=O)COC(=O)c2ccc3ncsc3c2)cc1,72%,.,-22%,.,-3%,.
Cc1ccccc1N=Nc1ccc(O)c2ncccc12,?,-16%,0.37µM*,-3,-2%,2
CC(C)(C)OC(=O)N/N=C/c1c[nH]c2ccccc12,18%,-4%,2%,56*,3%,73*
Cc1ccc(C(=O)CCC(=O)Nc2ccc(C)cc2C)cc1,.,.,.,.,59%,.
CCOc1ccc(NC(=O)[C@@H](NC(=O)OCc2ccccc2)[C@@H](C)CC)cc1,17%,-5%,0%,-1,-22%,-8
O=C(O)CCCC(=O)Nc1ccc(OCc2nc3ccccc3s2)cc1,14%,0%,93%,50*,.,98*
COc1ccc(Nc2cc(C)nc(N)n2)cc1,?,-54%,?,20*,5%,37*
C=CCOc1ccc(C(=O)NC2CCCCC2)cc1,.,-58%,125%,21*,-17%,111*
CN(CC(=O)NCc1ccc2c(c1)OCO2)S(=O)(=O)c1ccc(Br)s1,.,-7%,14%,5,-6%,27
COC(=O)C1CCN(C(=O)Nc2ccccc2)CC1,6%,3%,-3%,0,.,-2
CCc1ccc2nc(NC(=O)c3cc(C)on3)sc2c1,-11%,-58%,38%,54*,8%,95*
COc1cc(C(F)(F)F)c(C(=O)N(C)Cc2cc(Cl)cc(Cl)c2)cn1,2%,-1%,?,-3,-5%,11
N#Cc1ccsc1NC(=O)CSc1nnc(-c2ccccc2)o1,.,7%,10%,31*,-3%,87*
COC(=O)c1cn(C)c2ccc(S(=O)(=O)N3CCCC3)cc2c1=O,3.7µM*,-106%,2%,11,1%,24
COCC1CCCN(C(=O)c2ccc3oc(CCCc4ccccc4)nc3c2)C1 (centres undefined),?,9%,?,2,28µM*,12
Clc1ccc(-c2nsc(N3CCOCC3)n2)c(Cl)c1,383%,-34%,210%,34*,0%,72*
SMILES,Pf growth 96h,NS1 inh,Pf growth 48h,Cycloheximide cs,Sm TGR inh,Shiga toxin inh
CCOC(=O)Cc1csc(NC(=O)CSc2ncnc3c2cnn3-c2ccccc2Cl)n1,.,-46%,7.4µM*,1,5%,-4
CCOC(=O)c1[nH]c2ccc(OC)cc2c1NC(=O)CN1CCc2ccccc2C1,12µM*,-74%,?,1,-6%,-15
CCN1CCN(Cc2c(O)ccc3c(=O)c(Oc4ccccc4Cl)c(C(F)(F)F)oc23)CC1,.,.,.,.,-25%,.
Cc1ccccc1-n1c(C)cc(/C=C(\C#N)C(=O)NCC2CCCO2)c1C (centres undefined),8.3µM*,-8%,-77%,65*,-15%,123*
COCCCn1c(SCCc2ccccc2)nc2cc(OC)c(OC)cc2c1=N,9.3µM*,.,12µM*,1,-6%,-8
O=C(NCC(=O)N(c1ccccc1F)C(C(=O)NC1CCCC1)c1ccncc1)c1ccco1 (centres undefined),?,3%,5%,-6,6%,-4
O=C(Nc1ccc(F)cc1F)c1ccc(CN2CC(=O)N3CCCCC3C2=O)cc1 (centres undefined),.,.,.,.,6%,.
CCOc1ccc(-c2nnc(SCC(=O)Nc3cc(C)on3)o2)cc1,?,.,?,2,21%,11
O=C(CSc1n[nH]c(-c2ccccc2)n1)Nc1ncc(Br)cc1Br,2.9µM*,-10%,7%,-1,3%,-22
COc1ccc(Cn2c(-c3ccccc3)nc3c(c(=O)c4ccccc4n3C)c2=O)cc1,12µM*,9%,-15%,-3,-1%,-3
CC1(C)CC(=O)C(CC2CCCCC2=O)C(=O)C1 (centres undefined),58%,-3%,48%,-1,3%,8
COc1ccc(/C=C/C(=O)c2ccccn2)cc1,149%,.,412%,24*,?,43
CC(=O)Nc1ccc(-c2csc(NC(=O)c3ccc(C)o3)n2)cc1,9.3µM*,0%,.,-3,-62%,11
CCOc1ccc(-c2cc(CCCC(=O)NCCc3ccc(OCC)c(OCC)c3)no2)cc1,.,.,.,.,0%,.
Cc1ccc(N2CC(C(=O)Nc3nnc(SCC(N)=O)s3)CC2=O)cc1 (centres undefined),-3%,3%,4%,1,16%,-10
Cc1cnc(NC(=O)CSc2nnc(-c3ccccc3)o2)s1,-31%,3%,130%,41*,2%,44*
CCc1[nH]nc(C(=O)NC2CCCN(Cc3ccccc3F)C2)c1C (centres undefined),13µM*,-9%,0%,15,-22%,39
Cc1onc(-c2c(F)cccc2Cl)c1C(=O)NCc1ccco1,1.5µM*,?,-10%,2,-6%,9
C#CCNC(=O)C1=C[C@H](c2ccc(C(F)(F)F)cc2)[C@@H](CCCO)[C@H](OCC)O1,?,-1%,-5%,1,-5%,-8
COc1ccc(N2CCN(c3nc(NCCc4ccc(OC)c(OC)c4)nc(OC)n3)CC2)cc1,.,-37%,?,-2,-30%,-13
c1ccc(CSc2nnc(-c3cccnc3)o2)cc1,-21%,-18%,184%,31*,-21%,74*
CCN1CCN(c2cc(C)c3cc(NC(=O)c4cccc(OC)c4)ccc3n2)CC1,2.1µM*,1%,?,31*,2%,39*
COc1ccc(NC(=O)C2CCCN(S(=O)(=O)c3cccs3)C2)cc1 (centres undefined),.,.,.,.,-1%,.
Cc1[nH]c2ccccc2c1Cc1nnc(SCC(N)=O)o1,18%,-4%,2%,-2,45µM*,-2
Cc1ccccc1/C=C/c1nc2ccccc2c(=O)n1CCc1ccccc1,-5%,4%,13µM*,-3,-3%,-2
NS(=O)(=O)c1ccc(CCNC(=O)c2ccccc2Cc2ccccc2)cc1,?,7%,-1%,-4,0%,-8
O=C1ON=C(c2ccc([N+](=O)[O-])cc2)/C1=C/c1ccccc1O,22%,11%,30%,-2,?,-6
